Source: PubChem BioAssay (NCI)
This is part of a sample that, as a whole, favours compounds with a hit. Of some 83,000 tested, about 20% had one in any assay.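 Treatment: one concentration, 48 hours, 96-well format. Scoring: percent growth, with anything below 10 considered active.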 The source made the active and inactive calls.

How the values were obtained:
Test in all cases: NCI-60 one-dose screen, 48 h (100 = growth as untreated, 0 = no growth, -100 = all killed)
Details in all cases: 10 µM
SR leukemia = tested on: SR leukemia
RPMI-8226 leukemia = tested on: RPMI-8226 leukemia
OVCAR-8 ovarian = tested on: OVCAR-8 ovarian
OVCAR-5 ovarian = tested on: OVCAR-5 ovarian
OVCAR-4 ovarian = tested on: OVCAR-4 ovarian
SK-OV-3 ovarian = tested on: SK-OV-3 ovarian
IGROV1 ovarian = tested on: IGROV1 ovarian
HS 578T breast = tested on: HS 578T breast
NCI/ADR-RES ovarian = tested on: NCI/ADR-RES ovarian
OVCAR-3 ovarian = tested on: OVCAR-3 ovarian

Measured: growth

CC(C)Sc1nc(NC2CC2)c(C#N)c(-c2ccccc2)n1
inactive: SR leukemia 99.8% | RPMI-8226 leukemia 94.2% | OVCAR-8 ovarian 30.8% | OVCAR-5 ovarian 92% | OVCAR-4 ovarian 27.6% | SK-OV-3 ovarian 88.8% | IGROV1 ovarian 74% | HS 578T breast 71.7% | NCI/ADR-RES ovarian 57.6%

Cc1ccn2c(C(=O)c3ccccc3)cc(-c3cc(-c4ccc(N(C)C)cc4)c(C#N)c(N)n3)c2c1
inactive: SR leukemia 75.9% | RPMI-8226 leukemia 82.5% | OVCAR-8 ovarian 15.1% | OVCAR-5 ovarian 83.4% | OVCAR-4 ovarian 45.5% | SK-OV-3 ovarian 65.2% | IGROV1 ovarian 86.3% | HS 578T breast 33.2% | NCI/ADR-RES ovarian 50.8%

COC1=C[C@@]23CCC(=O)N2CCc2cc4c(cc2[C@H]3[C@H]1OC(=O)C(C)(C)O)OCO4
inactive: SR leukemia 96.1% | RPMI-8226 leukemia 92.3% | OVCAR-8 ovarian 109% | OVCAR-5 ovarian 101% | OVCAR-4 ovarian 98.6% | SK-OV-3 ovarian 120% | IGROV1 ovarian 103% | HS 578T breast 98.1% | NCI/ADR-RES ovarian 97.4%

Clc1cccc(N/N=C/c2c[nH]c3ccccc23)n1
active: RPMI-8226 leukemia 4.05% | IGROV1 ovarian -4.86% | OVCAR-3 ovarian -12.6% | NCI/ADR-RES ovarian -4.45%
inactive: SR leukemia 13.7% | OVCAR-8 ovarian 41% | OVCAR-5 ovarian 52.2% | OVCAR-4 ovarian 41.3% | SK-OV-3 ovarian 63.7%

CC(=O)Nc1ccc(-n2cnc3cc(-c4ccc(NS(C)(=O)=O)cc4)ccc32)cc1
inactive: SR leukemia 21.8% | RPMI-8226 leukemia 55.8% | OVCAR-8 ovarian 66.9% | OVCAR-5 ovarian 79.3% | OVCAR-4 ovarian 60% | SK-OV-3 ovarian 87.9% | IGROV1 ovarian 36.4% | HS 578T breast 57.9% | NCI/ADR-RES ovarian 70.5%

CCCn1c(=O)c2[nH]c(-c3ccc(OCc4nc5ccc(C)cc5[nH]4)cc3)nc2n(CCC)c1=O
active: OVCAR-4 ovarian 0.252% | SK-OV-3 ovarian 4.62% | HS 578T breast -12.4%
inactive: SR leukemia 11.6% | RPMI-8226 leukemia 29.3% | OVCAR-8 ovarian 17.3% | OVCAR-5 ovarian 40.6% | IGROV1 ovarian 37% | NCI/ADR-RES ovarian 31.7%

Cn1cc(-c2cc(N)n3nc(-c4c[nH]c5ccc(Br)cc45)cc3n2)c2cc(Br)cnc21
active: SR leukemia -15.6% | RPMI-8226 leukemia -6.39% | OVCAR-8 ovarian -41.6% | OVCAR-5 ovarian -61.9% | OVCAR-4 ovarian -41.1% | SK-OV-3 ovarian -55.9% | IGROV1 ovarian -21.6% | OVCAR-3 ovarian -90.4% | NCI/ADR-RES ovarian -60%

COc1cccc(-c2ccnc(/N=C(\N)Nc3ccc(S(=O)(=O)Nc4nc(C)cc(C)n4)cc3)n2)c1
inactive: SR leukemia 100% | RPMI-8226 leukemia 90.1% | OVCAR-8 ovarian 102% | OVCAR-5 ovarian 107% | OVCAR-4 ovarian 96% | IGROV1 ovarian 83.4% | OVCAR-3 ovarian 99.3% | HS 578T breast 86.4% | NCI/ADR-RES ovarian 103%

C=C[C@@]12CN3CC[C@]1(O)[C@@](C(=O)OC)(CO2)c1[nH]c2ccccc2c1C3
inactive: SR leukemia 75.5% | RPMI-8226 leukemia 46.9% | OVCAR-8 ovarian 62.8% | OVCAR-5 ovarian 49.2% | OVCAR-4 ovarian 62.3% | IGROV1 ovarian 95.2% | OVCAR-3 ovarian 61.6% | NCI/ADR-RES ovarian 49.1%

OCCNc1oc(-c2ccccc2)nc1[P+](c1ccccc1)(c1ccccc1)c1ccccc1
active: SR leukemia 1.42% | RPMI-8226 leukemia 3.91% | OVCAR-8 ovarian 7.35% | SK-OV-3 ovarian -3.42% | IGROV1 ovarian -12.9% | HS 578T breast -3.9%
inactive: OVCAR-5 ovarian 31.2% | OVCAR-4 ovarian 10.2% | NCI/ADR-RES ovarian 99%

COc1ccc(-c2cc(C(=O)N=Nc3c(O)[nH]c4ccc(Br)cc34)c3ccccc3n2)cc1
inactive: RPMI-8226 leukemia 38.7% | OVCAR-5 ovarian 51.3% | OVCAR-4 ovarian 51% | SK-OV-3 ovarian 114% | IGROV1 ovarian 12.3% | HS 578T breast 61.6% | NCI/ADR-RES ovarian 43.2%
active: SR leukemia 3.37% | OVCAR-8 ovarian 8.79%

C/C(=C\CSc1ccccc1C(=O)O)CCCC(C)CCCC(C)CCCC(C)C (stereo unspecified)
inactive: SR leukemia 18.7% | RPMI-8226 leukemia 35% | OVCAR-8 ovarian 54% | OVCAR-5 ovarian 115% | OVCAR-4 ovarian 57.3% | SK-OV-3 ovarian 96.5% | IGROV1 ovarian 76.1% | HS 578T breast 56% | NCI/ADR-RES ovarian 43.1%

C/C(=N\NC(N)=S)c1ccc(Nc2nc(SC(C)C)nc(-c3ccccc3)c2C#N)cc1
inactive: SR leukemia 79.9% | RPMI-8226 leukemia 72.3% | OVCAR-8 ovarian 30.5% | OVCAR-5 ovarian 75.6% | OVCAR-4 ovarian 57.7% | IGROV1 ovarian 81.3% | OVCAR-3 ovarian 67.3% | HS 578T breast 18.7% | NCI/ADR-RES ovarian 61.6%
